According to the supplement of paper PMC3334620:
In all, about 33,000 sequences were measured (“E-score (-0.5 to 0.5)”: median about -0.04, highest 2% from about 0.36 on). This is one part of a sample in which the highest values are shown more often than they occur.

Each sequence was assayed against T1, Hmlalpha2 (UniProt P0CY09) (assay: PBM E-score (8-mer binding enrichment) (E-score (-0.5 to 0.5)); higher = stronger / more preferred TF binding). Conditions: protein concentration: 200 nM; construct: GST-full length.
T1 sequence: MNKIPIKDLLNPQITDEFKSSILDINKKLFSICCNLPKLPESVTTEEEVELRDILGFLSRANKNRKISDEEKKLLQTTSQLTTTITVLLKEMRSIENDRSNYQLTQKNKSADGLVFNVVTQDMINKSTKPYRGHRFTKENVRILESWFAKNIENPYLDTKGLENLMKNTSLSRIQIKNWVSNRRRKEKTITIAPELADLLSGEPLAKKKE
Method: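 Universal 'all 10-mer' protein binding microarrays (Agilent AMADID 015681) probed with GST-tagged S. cerevisiae TFs (full-length or DBD) made by in vitro transcription/translation (PURExpress), about 100-200 nM. Bound TF was detected with fluorescent anti-GST. Each ungapped 8-mer (which stands for itself and its reverse complement) is scored by the PBM enrichment score (E-score), a modified Wilcoxon-Mann-Whitney statistic from -0.5 to +0.5, computed with the Universal PBM Analysis Suite. Scale: above 0.35 generally sequence-specific binding.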
For ACCGTAGT, the “PBM E-score” value was -0.225.
In the case of ATGTTGAC, the “PBM E-score” value is reported as 0.356.
For GGCCACCC, the “PBM E-score” value was -0.351.
With GACATGAA the “PBM E-score” value was 0.204.
For CACGGCTC, the “PBM E-score” value was -0.0568.
AAATGTAT was tested, and the “PBM E-score” value was 0.277.
CATGTAGG was tested, and the “PBM E-score” value was 0.407.
With CATACACC the “PBM E-score” value was -0.076.
CATTACGC was tested, and the “PBM E-score” value was 0.321.
CCCTGACG was tested, and the “PBM E-score” value was -0.351.
With GCTAACAC the “PBM E-score” value was 0.366.
With GGAGTGTA the “PBM E-score” value was 0.18.
TACCCACA was tested, and the “PBM E-score” value was -0.015.
In the case of ATGTTACC, the “PBM E-score” value is reported as 0.317.
With ATGTTAAT the “PBM E-score” value was 0.447.
For CCGCGTAA, the “PBM E-score” value was 0.426.
For CCATGTTA, the “PBM E-score” value was 0.458.
TAACTACA was tested, and the “PBM E-score” value was 0.378.
For ATTACGGG, the “PBM E-score” value was -0.0184.
For ACAGAAAT, the “PBM E-score” value was 0.107.
For ATTCTTAA, the “PBM E-score” value was 0.148.
CTTACACC was tested, and the “PBM E-score” value was 0.0787.
For CTTACAAA, the “PBM E-score” value was 0.232.
In the case of ATTACGAA, the “PBM E-score” value is reported as 0.289.
In the case of AAGATGTA, the “PBM E-score” value is reported as 0.268.
ACTACAAT was tested, and the “PBM E-score” value was 0.137.
ATGTACCC was tested, and the “PBM E-score” value was 0.148.
For CGAGAAAG, the “PBM E-score” value was -0.0529.
CTATGTAC was tested, and the “PBM E-score” value was 0.401.
For ATATGTAG, the “PBM E-score” value was 0.3.
In the case of CTTAAAAC, the “PBM E-score” value is reported as 0.201.
In the case of ATTGGTAG, the “PBM E-score” value is reported as 0.0446.
For TAACTCGA, the “PBM E-score” value was 0.277.
For GTACATAC, the “PBM E-score” value was 0.362.
In the case of CGTTACAC, the “PBM E-score” value is reported as 0.385.
In the case of CCCTTATC, the “PBM E-score” value is reported as -0.0289.
For CTCGTAAG, the “PBM E-score” value was 0.172.
In the case of CTACATTC, the “PBM E-score” value is reported as 0.0322.
For CATACATG, the “PBM E-score” value was 0.382.
With CCCGTGTC the “PBM E-score” value was 0.168.
CCACTAGC was tested, and the “PBM E-score” value was -0.111.
With AAATGTAC the “PBM E-score” value was 0.236.
For CCCTCAGA, the “PBM E-score” value was -0.285.
ATAAACAA was tested, and the “PBM E-score” value was 0.323.
AACACATC was tested, and the “PBM E-score” value was 0.291.
AGTACACT was tested, and the “PBM E-score” value was 0.074.
With CAAGAGCA the “PBM E-score” value was -0.00496.
With TAAGCGAA the “PBM E-score” value was 0.122.
CGACGTTA was tested, and the “PBM E-score” value was 0.231.
CGTGCAAA was tested, and the “PBM E-score” value was 0.172.
For GTGTTAAC, the “PBM E-score” value was 0.462.
For AACATAAG, the “PBM E-score” value was 0.391.
With TAGCTCAA the “PBM E-score” value was -0.0444.
With ACACGGAG the “PBM E-score” value was 0.315.
With CCATGTGA the “PBM E-score” value was 0.184.
With ATCACGGA the “PBM E-score” value was -0.189.
CTCTGTAC was tested, and the “PBM E-score” value was -0.00455.
In the case of CCATGTGC, the “PBM E-score” value is reported as 0.0482.
ACACAGCC was tested, and the “PBM E-score” value was 0.317.
For ACATGAGT, the “PBM E-score” value was 0.364.
With CGAAGCGA the “PBM E-score” value was -0.131.
For AAATACGT, the “PBM E-score” value was 0.246.
In the case of CCTAAGAG, the “PBM E-score” value is reported as -0.136.
With GAATTAGC the “PBM E-score” value was -0.0766.
For CTCCTCGC, the “PBM E-score” value was -0.164.
For AGATTCTA, the “PBM E-score” value was 0.0504.
CTGTTTAC was tested, and the “PBM E-score” value was 0.371.
With TATCACGA the “PBM E-score” value was 0.00013.
In the case of GGTACAAA, the “PBM E-score” value is reported as 0.138.
For GATGTAGC, the “PBM E-score” value was -0.0783.
In the case of AAGAGTAC, the “PBM E-score” value is reported as 0.0432.
GCACGACC was tested, and the “PBM E-score” value was -0.188.
With GCAAAGAC the “PBM E-score” value was -0.121.
For AGTGGATG, the “PBM E-score” value was -0.0671.
For ACGTCCCT, the “PBM E-score” value was 0.163.
In the case of ACATGCGC, the “PBM E-score” value is reported as 0.308.
GCTAGCGA was tested, and the “PBM E-score” value was -0.117.
CAGCTGTA was tested, and the “PBM E-score” value was -0.117.
With GGGCGTAA the “PBM E-score” value was 0.0836.
For AACATTTA, the “PBM E-score” value was 0.242.
For CTTACTCA, the “PBM E-score” value was -0.0475.
AGTGTAAG was tested, and the “PBM E-score” value was 0.116.
With ATACAACA the “PBM E-score” value was 0.355.
ATGTGTTC was tested, and the “PBM E-score” value was 0.233.
ATATTACG was tested, and the “PBM E-score” value was 0.352.
For AGTGTATA, the “PBM E-score” value was 0.114.
In the case of AACAACGG, the “PBM E-score” value is reported as 0.138.
For GATGTAAC, the “PBM E-score” value was 0.215.
TCAGGAGA was tested, and the “PBM E-score” value was -0.123.
With ACTCGGGG the “PBM E-score” value was -0.134.
In the case of GTACACAA, the “PBM E-score” value is reported as 0.373.
For ATGTTTAG, the “PBM E-score” value was 0.33.
ACCAAATA was tested, and the “PBM E-score” value was 0.191.
GATACACA was tested, and the “PBM E-score” value was 0.214.
ATTGTAAA was tested, and the “PBM E-score” value was 0.374.
AAAACAGA was tested, and the “PBM E-score” value was 0.137.
With ATTACAGC the “PBM E-score” value was 0.141.
In the case of ACGCTTGC, the “PBM E-score” value is reported as -0.0163.
In the case of ATACACGG, the “PBM E-score” value is reported as 0.445.
ATGACGCC was tested, and the “PBM E-score” value was -0.105.
With AATTAGGC the “PBM E-score” value was -0.0388.
With ATACCTGA the “PBM E-score” value was 0.0295.
ACACGATG was tested, and the “PBM E-score” value was 0.388.
With ACGTGTGA the “PBM E-score” value was 0.229.
GGTTTACA was tested, and the “PBM E-score” value was 0.396.
In the case of AGTTTACA, the “PBM E-score” value is reported as 0.405.
For GTTGTGTA, the “PBM E-score” value was 0.448.
In the case of GGCTTAAA, the “PBM E-score” value is reported as -0.0594.
In the case of GAGGAGAA, the “PBM E-score” value is reported as -0.191.
In the case of CTCGTGGA, the “PBM E-score” value is reported as -0.107.
With CCATGTCA the “PBM E-score” value was 0.333.
In the case of CATGTTTC, the “PBM E-score” value is reported as 0.333.
In the case of CGTGTAAG, the “PBM E-score” value is reported as 0.467.
In the case of AAGTAATG, the “PBM E-score” value is reported as 0.196.
GATAACAA was tested, and the “PBM E-score” value was 0.324.
CTACATAG was tested, and the “PBM E-score” value was 0.406.
AGTATTAA was tested, and the “PBM E-score” value was 0.249.
With TATATACA the “PBM E-score” value was 0.389.
GGCAAAGA was tested, and the “PBM E-score” value was -0.0294.
For AGCACGCT, the “PBM E-score” value was 0.00597.
With AGTTTTAA the “PBM E-score” value was 0.169.
In the case of CGGTGTTA, the “PBM E-score” value is reported as 0.253.
For CTGCGTTA, the “PBM E-score” value was 0.226.
GTTGCGAA was tested, and the “PBM E-score” value was 0.0227.
In the case of AGCGTAAA, the “PBM E-score” value is reported as 0.22.
For GAACATGA, the “PBM E-score” value was 0.31.
CAACTACA was tested, and the “PBM E-score” value was 0.316.
For CCCGACAG, the “PBM E-score” value was -0.191.
With GATAACGC the “PBM E-score” value was 0.199.
In the case of ACACCTAG, the “PBM E-score” value is reported as -0.163.
With TACGTAAA the “PBM E-score” value was 0.41.
With AAACCTCT the “PBM E-score” value was -0.08.
In the case of AGTTATAA, the “PBM E-score” value is reported as 0.172.
For ACGTTAAG, the “PBM E-score” value was 0.255.
With AGTTGTAA the “PBM E-score” value was 0.248.
In the case of GTTACAAC, the “PBM E-score” value is reported as 0.258.
In the case of GCATAGCC, the “PBM E-score” value is reported as -0.0671.
In the case of CTAAACAC, the “PBM E-score” value is reported as 0.296.
For AGCAACAC, the “PBM E-score” value was 0.26.
For ATCACGCG, the “PBM E-score” value was 0.144.
For AACATACA, the “PBM E-score” value was 0.368.
GAGTGTAC was tested, and the “PBM E-score” value was 0.0265.
With AGTTAACA the “PBM E-score” value was 0.392.
With GGAATCTA the “PBM E-score” value was -0.132.
In the case of AGTGTAGA, the “PBM E-score” value is reported as 0.171.
For AACTCACT, the “PBM E-score” value was 0.0592.
With ACCATGAT the “PBM E-score” value was -0.0585.
For CAATGTAC, the “PBM E-score” value was 0.217.
In the case of AAGTTCCC, the “PBM E-score” value is reported as -0.296.
In the case of ATCAAGTG, the “PBM E-score” value is reported as -0.0416.
For GGGGTGTA, the “PBM E-score” value was 0.0612.
For AGAGAGCA, the “PBM E-score” value was -0.234.
CTACGTTA was tested, and the “PBM E-score” value was 0.316.
For CGTCGAAC, the “PBM E-score” value was 0.0323.
ACATTGCG was tested, and the “PBM E-score” value was 0.249.
With AACGCATG the “PBM E-score” value was 0.248.
CCGCTCTC was tested, and the “PBM E-score” value was -0.296.
For CGTAATTA, the “PBM E-score” value was 0.389.
GCGTGTAC was tested, and the “PBM E-score” value was 0.427.
For ATGTTTAC, the “PBM E-score” value was 0.433.
For GCATGTTA, the “PBM E-score” value was 0.464.
GAGATTCC was tested, and the “PBM E-score” value was -0.218.
For ACAACACA, the “PBM E-score” value was 0.405.
In the case of AGAGCGGG, the “PBM E-score” value is reported as -0.166.
GACATGTA was tested, and the “PBM E-score” value was 0.423.
With GTTAAAAA the “PBM E-score” value was 0.369.
With TAGTGTCA the “PBM E-score” value was 0.0999.
For TCAGAAGA, the “PBM E-score” value was -0.267.
In the case of CATACATC, the “PBM E-score” value is reported as 0.253.
For GACACGAC, the “PBM E-score” value was 0.394.
With AGTGTGTA the “PBM E-score” value was 0.395.
In the case of AATTACGC, the “PBM E-score” value is reported as 0.431.
AGGGGTTG was tested, and the “PBM E-score” value was -0.253.
For CACACCAG, the “PBM E-score” value was -0.011.
With ACACGCCG the “PBM E-score” value was 0.274.
